# HT1080 IDH1KD tx: HT-1080 IDH1 knockdown cell toxicity (counter line). HT-1080 IDH1 knockdown viability, ATP luminescence, 48 h. Potency, µM (doses to about 46.1 µM), without a hit: top-dose activity, negative = toxicity, actives largely listed as cytotoxic. 360,000 compounds, 2% hits;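 also: potency is read from the fitted curve at half-maximal effect; 0% = DMSO wells and -100% = cell-free medium wells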
#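 After a 2 h attachment period, IDH1KD HT-1080 cells took pin-transferred compound for 48 h at 37 °C; ATP-based luminescence after 10 min room-temperature reagent incubation reported viability.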
# IL1B secr inh: inflammasome signaling inhibition, IL-1 beta readout. THP-1 LPS/ATP IL-1B secretion, AlphaLISA, 16 h; hits give low values. activity change, % at 57.5 µM. 360,000 compounds, 4.7% hits. AID 743279; in the data active = activity change below about -50%; inconclusive = mostly about -30% to -49%
#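 Secreted IL-1B measured by AlphaLISA bead assay after 16 h compound exposure of THP-1 cells; compounds (final up to 57.5 uM) added 1 h before LPS (250 ng/mL) and ATP (1.25 mM) stimulation; lower signal means less secretion.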
# ALOX12 inh: inhibitors of human 12S-lipoxygenase ALOX12. AID 1671190. P18054. Potency, µM (titrated, usually from 108 µM), without a hit: top-dose activity change, negative = inhibition, actives largely listed as inhibitors. purified 12hLO, xylenol orange hydroperoxide absorbance. 580,000 compounds, 1.1% hits; also: potency is read from the fitted curve at half-maximal effect
# Target sequence (P18054 whole entry, looked up): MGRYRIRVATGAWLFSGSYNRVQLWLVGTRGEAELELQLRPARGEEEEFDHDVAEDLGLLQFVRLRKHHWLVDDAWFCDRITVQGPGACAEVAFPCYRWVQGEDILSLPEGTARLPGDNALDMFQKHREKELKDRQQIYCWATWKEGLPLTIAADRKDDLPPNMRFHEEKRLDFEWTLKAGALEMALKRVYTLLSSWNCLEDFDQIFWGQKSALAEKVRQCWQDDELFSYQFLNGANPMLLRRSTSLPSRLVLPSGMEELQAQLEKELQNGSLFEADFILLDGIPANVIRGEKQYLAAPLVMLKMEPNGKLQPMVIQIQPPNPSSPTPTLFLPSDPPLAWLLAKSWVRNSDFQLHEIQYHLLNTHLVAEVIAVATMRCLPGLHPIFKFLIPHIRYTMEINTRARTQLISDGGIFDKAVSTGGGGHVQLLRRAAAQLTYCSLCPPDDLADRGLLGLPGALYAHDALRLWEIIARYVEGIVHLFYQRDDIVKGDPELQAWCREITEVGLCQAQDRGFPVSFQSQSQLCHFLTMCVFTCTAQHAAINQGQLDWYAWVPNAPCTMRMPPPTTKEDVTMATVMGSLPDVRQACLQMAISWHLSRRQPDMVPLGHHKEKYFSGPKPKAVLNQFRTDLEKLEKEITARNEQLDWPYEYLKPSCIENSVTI
#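 Purified human 12hLO at 150 nM in 25 mM Hepes, 0.01% Triton X-100, pH 7.0, preincubated 15 min at room temperature with compound. Reaction started with 40 uM arachidonic acid, 30 min at room temperature. Hydroperoxide measured by Fe-xylenol orange, 573/405 nm absorbance ratio.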
# TDP1 cell CPT: growth inhibition of DT40 Tdp1-/-;hTDP1 cells with camptothecin (screen for TDP1 inhibitors) | Potency, µM (highest dose often 46.2 µM), for the others: at the highest dose activity change, negative = growth inhibition, actives largely listed as inhibitors | AID 686979 | chicken DT40 Tdp1-/-;hTDP1 cells + 20 nM CPT, ATP luminescence, 48 h | 420,000 compounds, 12% hits; also: potency is read from the fitted curve at half-maximal effect; nearly all actives have a fitted effect of over 55% in size
#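 Cell growth measured by CellTiter-Glo luminescence after a minimum 48 h, 37 C compound exposure with 20 nM CPT in Tdp1-knockout DT40 cells stably expressing hTDP1, seeded 400/well; qHTS titration format.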
# HT1080-NT tox: kills 2HG-producing HT-1080-NT fibrosarcoma cells | Potency, µM (titrated, usually from 46.1 µM), for inactives: at the top dose activity, negative = less viability, actives largely listed as cytotoxic | HT-1080-NT fibrosarcoma viability, CellTiter-Glo ATP luminescence, 48 h | 360,000 compounds, 1.6% hits | AID 686970;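 also: NT is the 2HG producing partner of a matched IDH1 knockdown line; potency is read from the fitted curve at half-maximal effect; 0% = DMSO-treated cells and -100% = media-only wells without cells; nearly all actives have a fitted effect of over 55% in size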
#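 Viability of the 2HG-overproducing fibrosarcoma line after 48 hours of compound exposure at 37 degrees C was determined by luminescence with CellTiter-Glo, and concentration-effect curves were then fitted and categorized.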
# TDP1 cell noCPT: qHTS for Inhibitors of human tyrosyl-DNA phosphodiesterase 1 (TDP1): qHTS in cells in absence of CPT | Potency, µM (top dose mostly 46.2 µM), for inactives: at the highest dose activity change, negative = growth inhibition, usual class: inhibitors | 420,000 compounds, 15% hits | DT40 Tdp1-/- hTDP1 cells, no CPT, ATP luminescence, 48 h | AID 686978, 2013; also: potency is read from the fitted curve at half-maximal effect; nearly all actives have a fitted effect of over 55% in size
#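 Seeded 400 DT40-hTDP1 cells/well (vehicle DMSO, no 20 nM CPT); pinned compounds; ≥48 hr at 37 °C; CellTiter-Glo luminescence as viability measure.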
# * = called active by the depositor; ? = inconclusive; / = not tested or not shown; [ ] = remark or other dose. The entries come from a sample that favours hits as a whole. Unless noted, calls follow the shape of the dose curve; as a rule, active = well fitted curve in the direction sought with a large enough effect; inconclusive = small, poorly fitted or top-dose-only effect, or another doubt; inactive = no such curve, though single readings can be large; an effect the other way counts as inactive or inconclusive. Unless noted, % is scaled to controls: 0 for no effect and ±100 for the full control effect.
SMILES,HT1080 IDH1KD tx,IL1B secr inh,ALOX12 inh,TDP1 cell CPT,HT1080-NT tox,TDP1 cell noCPT
O=C(CCc1c[nH]c2ccccc12)Nc1cccc(C(F)(F)F)c1,/,/,-28%,/,/,/
Cc1ccc(S(=O)(=O)N2CCN(C3CCN(Cc4ccccn4)C3=O)CC2)cc1 (stereo not given),/,/,67%,/,/,/
O=C(CSc1n[nH]c(-c2ccccc2)n1)N1CCN(c2ccc(F)cc2)CC1,/,/,?,?,/,23µM*
Cc1ccc2nc(N3CCN(S(=O)(=O)c4ccc5c(c4)OCCO5)CC3)c(C#N)cc2c1,5%,9,-4%,11µM*,4%,?
Cc1nc2cc(NC(=O)C(C)Oc3ccccc3)ccc2o1 (stereo not given),/,/,16%,/,/,/
Cc1ccc(CNC(=O)c2cc(S(=O)(=O)N3CCCCC3)ccc2N2CCOCC2)cc1,3%,-9,147%,?,0%,18µM*
CC1CN(CC(O)COC2CCC(C(C)(C)C)CC2)CC(C)O1 (stereo not given),-3%,17,-11%,?,0%,-25%
Nc1ccc(NC(=O)c2cccc(C(=O)Nc3ccc(N)cc3Cl)c2)c(Cl)c1,16µM*,0,7%,18µM*,?,16µM*
COc1ccc(OC)c(CN(C(=O)c2ccc(F)cc2)C2CC2)c1,/,/,9%,/,/,/
COc1ccc(CCNc2c(N)n(Cc3ccccc3)c(=O)[nH]c2=O)cc1OC,-2%,-55*,?,-96%,-6%,?
COc1ccc(CCN2Cc3cc(NC(=O)c4ccccc4)ccc3OC(C)C2=O)cc1 (stereo not given),/,/,50%,/,/,/
CC(=O)N1CCN(c2ccccc2NC(=O)COc2ccccc2C)CC1,0%,0,0%,?,0%,?
Cc1ccc(NC(=O)CN2CCc3ccccc3C2)cc1S(=O)(=O)N(C)C,2%,18,-18%,?,11%,23µM*
CCOc1cc(-c2noc(-c3ccncc3)n2)cc(Br)c1OC,?,19,-22%,?,?,16µM*
COc1ccccc1N=CC=C1OC(C)(C)C(C)(C)O1,?,-75*,?,0%,-18%,?
NC(c1csc(NC(=O)Nc2ccccc2)n1)C1CCCCC1 (stereo not given),?,?,8%,?,?,15µM*
Cc1ccc(S(=O)(=O)/N=C2/C=C(Sc3ncn[nH]3)C(=O)c3ccccc32)cc1,3.7µM*,-105*,/,0.33µM*,18µM*,0.37µM*
CCc1ccc(/C=C2\SC(=S)N(CCCC(=O)N3CCCC3)C2=O)cc1,2%,-29,-17%,?,1%,?
CCOc1cccc(/C=N/NC(=O)c2cc(C3CC3)[nH]n2)c1O,-28%,94,17%,?,?,23µM*
Cc1cc(C(F)(F)F)c2sc(N)nc2n1,6%[9.24 µM],8,0%,-1%,8%,-4%
O=C(/C=C/c1cn(-c2ccccc2)nc1-c1cccnc1)N1CCCC1,-13%,-12,-28%,8.2µM*,4%,7.3µM*
Cc1sc2ncn(CC(=O)N3CCN(c4ccccc4)CC3)c(=O)c2c1S(=O)(=O)N1CCN(c2ncccn2)CC1,/,/,0%,?,/,?
O=C1OCC(CO)(CO)N=C1NNc1ccccc1Cl,-10%,34,?,-13%,10µM*,-8%
COc1ccccc1C1=CC(=O)C[C@H](c2ccc3c(c2)OCO3)C1,?,-5,-25%,16µM*,?,18µM*

# Screening results deposited in PubChem BioAssay by National Center for Advancing Translational Sciences (NCATS).
